Sampled rows, rich in hits. Any-hit rate of the full collection: about 19%.
TDP1 cell noCPT = qHTS for Inhibitors of human tyrosyl-DNA phosphodiesterase 1 (TDP1): qHTS in cells in absence of CPT. DT40 Tdp1-/- hTDP1 cells, no CPT, ATP luminescence, 48 h. Potency, µM (series often up to 46.2 µM), most hits filed as inhibitors. 420,000 compounds, 15% hits; also: nearly all actives have a fitted effect of over 55% in size
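Luminescent ATP content (CellTiter-Glo) served as the growth readout. Knockout chicken DT40 cells expressing human TDP1 were exposed to compounds without camptothecin for a minimum 48 hr at 37 °C.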
TDP1 cell CPT = DT40-hTDP1 cell growth loss with CPT; chicken DT40 Tdp1-/-;hTDP1 cells + 20 nM CPT, ATP luminescence, 48 h; 420,000 compounds, 12% hits; Potency, µM (doses to about 46.2 µM), hits mostly inhibitors; also: nearly all actives have a fitted effect of over 55% in size
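Cell growth measured by CellTiter-Glo luminescence after a minimum 48 h, 37 C compound exposure with 20 nM CPT in Tdp1-knockout DT40 cells stably expressing hTDP1, seeded 400/well; qHTS titration format.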
KB-3-1 tox = KB-3-1 parental cell cytotoxicity | KB-3-1 viability, CellTiter-Glo ATP luminescence, 72 h | Potency, µM (highest dose often 46.1 µM), most hits filed as cytotoxic | 400,000 compounds, 1.4% hits; also: nearly all actives have a fitted effect of over 60% in size
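Multi-concentration cytotoxicity screen in KB-3-1 cells grown in DMEM lacking phenol red with 10% FBS. After 72 h at 37 °C with compound, ATP-dependent luminescence was recorded.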
HT1080 IDH1KD tx = toxicity to HT-1080 IDH1 knockdown cells (counter line) | Potency, µM (series often up to 46.1 µM), usual class: cytotoxic | AID 686971 | 360,000 compounds, 2% hits | HT-1080 IDH1 knockdown viability, ATP luminescence, 48 h
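HT-1080-IDH1KD cells (IDH1 knocked down), 750/well in RPMI with 5% FBS, treated with compound 48 h at 37 degrees C. Viability by CellTiter-Glo luminescence, normalised to DMSO and no-cell wells; concentration-response curves classed.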
HT1080NT lethal = kills 2HG-producing HT-1080-NT fibrosarcoma cells. HT-1080-NT fibrosarcoma viability, CellTiter-Glo ATP luminescence, 48 h. 360,000 compounds, 1.6% hits. Potency, µM (doses to about 46.1 µM), usual class: cytotoxic;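 also: NT is the 2HG producing partner of a matched IDH1 knockdown line; nearly all actives have a fitted effect of over 55% in size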
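HT-1080-NT fibrosarcoma cells (2HG-overproducing), 750 cells/well in RPMI with 5% FBS, dosed after 2 h and incubated 48 h at 37C. CellTiter-Glo luminescence normalized to DMSO and no-cell wells; concentration-response curves fitted and classed.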
KB-V1 MDR tox = KB-V1 MDR subline cytotoxicity; Potency, µM (top dose mostly 46.1 µM), most hits filed as cytotoxic; KB-V1 MDR cells viability, CellTiter-Glo, 72 h; AID 1347076; 400,000 compounds, 3.4% hits; also: nearly all actives have a fitted effect of over 60% in size
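Cells of the MDR subline KB-V1 are plated, dosed with compound at multiple concentrations, and incubated 72 h at 37 degrees C; CellTiter-Glo is then added and luminescence read after 10 min.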
Hits are given with their value; 0 = inactive; ? = inconclusive; - = not tested or not shown; [ ] = another dose, or the depositor's remark. Calls follow the shape of the dose curve; as a rule, active = well fitted curve in the direction sought with a large enough effect; inconclusive = small, poorly fitted or top-dose-only effect, or another doubt; inactive = no such curve, though single readings can be large; an effect the other way counts as inactive or inconclusive.

SMILES | TDP1 cell noCPT | TDP1 cell CPT | KB-3-1 tox | HT1080 IDH1KD tx | HT1080NT lethal | KB-V1 MDR tox
CC(C)CC[C@@H](O)[C@](C)(O)C1CC[C@@]2(O)C3=CC(=O)[C@@H]4C[C@@H](O)[C@@H](O)C[C@]4(C)C3CC[C@]12C (stereo partly specified) | 0 | 0 | 0 | 0 | ? | 0
CCCCn1c(O)c(C(CC)=Nc2ccc(OC)cc2OC)c(=O)[nH]c1=O | ? | ? | ? | 0 | 0 | 21µM
O=S(=O)(c1ccc(Cl)cc1)N1Cc2cc(Br)ccc2-n2nncc2C1 | 23µM | 21µM | 0 | 0 | 0 | ?
CCN1CCN(c2nc3ccccc3s2)CC1 | 0 | 0 | 0 | 0 | 0 | 0
O=P1(c2ccccc2)Nc2ccccc2N1c1ccccc1 (stereo unspecified) | ? | ? | 0 | 0 | 0 | 0
N#CC(C#N)=Cc1cccnc1 | 9.2µM | 9.2µM | 0 | 0 | 0 | 0
NC(Cc1ccc(F)cc1)c1csc(Nc2cnccn2)n1 (stereo unspecified) | ? | ? | 0 | 0 | ? | 0
CC(C)N1CCOC(c2ccc(O)c(O)c2)C1 (stereo unspecified) | 0 | ? | 0 | 0 | 0 | 0
Cn1c(=O)cc(OCC(=O)N2CCN(C3CCCCC3)CC2)c2ccccc21 | 0 | 0 | 0 | 0 | 0 | 0
COc1ccc(CNCCc2c[nH]c3ccccc23)c(OC)c1C | 7.3µM | 5.8µM | 0 | 26µM | ? | ?
C#CCN1CCN(c2cccc(C(F)(F)F)c2)CC1 | 0 | 0 | 0 | 0 | 0 | 0
Cc1oc(-c2ccccc2F)nc1CS(=O)(=O)CC(=O)N1CCN(c2cccc(C(F)(F)F)c2)CC1 | ? | ? | 0 | - | - | 0
Oc1ccc(Cl)cc1Cc1cc(Cl)ccc1O | 14.6µM | 14.6µM | 0 | 23.1µM | 16.4µM | ?
CCC1(c2ccccc2)C(=O)NC(=O)N(C(=O)c2ccccc2)C1=O (stereo unspecified) | 0 | 0 | - | - | - | -
O=C1NC(=O)C2(CCN(c3ccccc3)CC2)C(=O)N1 | 0 | 0 | 0 | 0 | 0 | 0
CCCN1CCO[C@@H]2c3cc(O)ccc3OC[C@@H]21 | 0 | 0 | - | - | - | -
Cc1ccc(S(=O)(=O)NCC(=O)OCC(=O)N2N=C(c3ccc(Cl)cc3)CC2c2ccco2)cc1C (stereo unspecified) | 23µM | ? | 0 | 0 | 0 | 0
C[C@@H]1C(=O)O[C@H]2[C@H](O)[C@]34[C@@H]5OC(=O)[C@]3(OC3OC(=O)[C@H](O)C34[C@H](C(C)(C)C)[C@@H]5O)[C@@]12O (stereo partly specified) | 0 | 0 | 0 | 0 | ? | 0
CCC(C)(S(=O)(=O)CC)S(=O)(=O)CC | 0 | 0 | - | - | - | -
CCOc1ccc(CNC(=O)CSc2c3c(nc4cc(Cl)ccc24)CCCC3)cc1 | ? | ? | 0 | - | - | 0
O=C(CN1C(=O)CN=C(c2ccccc2)c2ccccc21)Nc1cccc(C(F)(F)F)c1 | ? | ? | 0 | - | - | 0
CN1CCC(O)(c2ccccc2)C(C(=O)c2ccccc2)C1 (stereo unspecified) | 18µM | 9.2µM | 0 | 0 | 0 | 0
CCC(=O)OC1(c2ccccc2)C(C)CN(C)CC1C (stereo unspecified) | 0 | 0 | 0 | 0 | 0 | 0
CCn1c(O)c(C=NCCN2CCOCC2)c(=O)[nH]c1=S | 0 | 0 | 0 | 0 | 0 | 0
CCCOP(=O)(OCCC)C(Nc1cccc(C(F)(F)F)c1)c1ccc(C)cc1 (stereo unspecified) | 23µM | ? | ? | ? | ? | 12µM
SMILES | TDP1 cell noCPT | TDP1 cell CPT | KB-3-1 tox | HT1080 IDH1KD tx | HT1080NT lethal | KB-V1 MDR tox
Cn1c(CCCC(=O)O)nc2cc(N(CCCl)CCCl)ccc21 | 19µM | ? | - | - | - | -
O=C1NC(=S)NC(=O)C1=Cc1cccn1-c1ccc(O)cc1 | 5.2µM | 3.7µM | ? | 23µM | ? | 0
Cc1cccc(C(O)c2ncc(-c3ccccc3Cl)[nH]2)c1C (stereo unspecified) | ? | ? | 0 | 0 | 0 | 0
Cc1ccc(CCNC(=O)C2CCCN(Cc3nc(-c4cccc(Cl)c4)oc3C)C2)cc1 (stereo unspecified) | 15µM | 12µM | - | - | - | -
C[C@]12CCC3C(C(=O)C[C@H]4C[C@@H](O)CC[C@]34C)C1CCC2=O (stereo partly specified) | 0 | 0 | 0 | 0 | 0 | 0
COc1ccccc1N1CCN(CCc2ccccc2)CC1 | 0 | ? | 0 | 0 | 0 | 0
C=CCN1C(=O)C2(C(C(=O)OC)=C(N)Oc3c2c(=O)oc2ccccc32)c2ccccc21 (stereo unspecified) | ? | ? | ? | - | - | 0
CCOC(=O)[C@]12Cc3cc(OC)ccc3[C@H]1N(Cc1ccccc1)C(=O)c1ccccc12 | 11µM | ? | ? | 0 | 0 | ?
O=[N+]([O-])c1ccc(NC2CCCC2)c2ccncc12 | ? | ? | 0 | 0 | 0 | 0
CCN(CC)CCN/N=C(\C)c1c(O)[nH]c(=O)[nH]c1=O | 0 | 0 | 0 | 0 | 0 | 0
CN1C(=O)N(C)C(=O)C2(Cc3cc(NC(=O)c4ccc(F)cc4)ccc3N3CCCC32)C1=O (stereo unspecified) | ? | ? | 0 | 0 | 0 | ?
CCOc1cc2c(cc1OCC)-n1cccc1C(c1cc(C)c(OC)cc1C)NC2 (stereo unspecified) | 7.3µM | 10µM | 0 | 0 | 0 | 0
CCC1(CC)C(=O)N(C)C(=O)NC1=NC | 0 | 0 | 0 | 0 | 0 | 0
CCCCn1c(O)c(C(CC)=Nc2ccc(OCC)cc2)c(=O)[nH]c1=O | 21µM | 18µM | ? | 0 | 0 | 21µM
O=C(CC1CCCCC1)c1c(O)c2ccccc2oc1=O | ? | 18µM | 5.8µM | ? | 7.9µM | 0
CCOc1cc2c(cc1OCC)-n1cccc1C(c1ccc(C)cc1C)NC2 (stereo unspecified) | ? | ? | ? | 21µM | ? | ?
C[CH2][Hg][S]c1ccccc1C(=O)O | 0.58µM | 0.41µM | 5.2µM | 3.3µM | 2.3µM | 21µM
COc1cccc(N2C(=O)/C(=C/c3ccc(C)o3)C(=O)NC2=S)c1 | 14.6µM | 14.6µM | ? | 0 | 0 | 0
CCCCCCCCCCCCOCCOCCOCCOCCOCCOCCOCCOCCOCCO | 6.68µM | 6.68µM | - | - | - | -
CCn1c(CN2CCN(C)CC2)nc2ccccc21 | 0 | 0 | 0 | - | - | 0

From PubChem
